# Measured values as given in the supplement of paper PMC8726507.
# Unmarked numbers belong to inactive results.
# Tested on: Plasmodium falciparum NF54-HGL (transmission to Anopheles stephensi)
# Assay: percentage of barcode signal found in uninfected mosquitoes (transmission-blocking activity); higher = stronger blocking of transmission to mosquito, active = 80 or more
# Conditions: 10 µM; gametocyte preincubation time 24 h; readout time post-feed 8 days
# Procedure: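 The mixture was fed to Anopheles stephensi in 96-well plates as blood meals tagged with DNA-barcoded Asaia bacteria. Eight days later, mosquitoes were classed infected or uninfected by luminescence (mean + 5 SD of unfed controls). Barcodes were quantified by Luminex MagPlex-TAG in the pooled uninfected and infected Asaia cultures, background-corrected, and the score is % of barcode signal in uninfected mosquitoes = 100*Iu/(Iu+Ii).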
row,SMILES,percentage of barcode signal found in uninfected mosquitoes
1,c1ccc(-c2[nH]c3ccccc3c2C(c2ccccn2)N2CCCC2)cc1 (configuration not stated),82.6% (active)
2,CC(=O)Oc1ccccc1C(=O)Nc1ncc([N+](=O)[O-])s1,8.87%
3,CNc1snc(C)c1C(=O)NCCOc1ccc(OC)cc1,25.3%
4,Cc1nn2c(O)c3c(nc2c1-c1ccc(F)cc1)CCCC3,9.19%
5,CCc1nc2ccccc2n1CC(O)COc1cc(C)ccc1Cl (configuration not stated),41.3%
6,O=C(C1CCCCC1)N1CC(=O)N2CCc3ccccc3C2C1 (configuration not stated),51.6%
7,COc1ccc(-c2cnc3ccc(NCc4ccc(S(N)(=O)=O)cc4)nn23)cn1,68.2%
8,Cc1cc(Nc2ccncc2)n2nc(C)c(-c3ccccc3Cl)c2n1,53.9%
9,COC(=O)c1c(NC(=O)c2cc3ccccc3oc2=O)sc2c1CCN(Cc1ccccc1)C2,49.1%
10,CC(C)C(C(=O)Nc1ccc(S(=O)(=O)N(C)C)cc1)c1ccc(Cl)cc1 (configuration not stated),49.7%
11,O=C(Nc1ccc(N2CCNCC2)cc1)c1ccn2ncc(-c3cccc(Cl)c3)c2n1,81.5% (active)
12,Cc1cc2nc(NC(=O)C(C)(C)C)nc(Cl)c2n1Cc1ccc(Cl)cc1,79.6%
13,OCCc1ccc(Nc2nccc(-c3nnc4ccccn34)n2)cc1,77%
14,O=C(Nc1ccc(N2CCNCC2)nc1)c1oc(-c2ccccc2)nc1C(F)(F)F,79.2%
15,NS(=O)(=O)c1cncc(-c2ccc3nccc(-c4cn[nH]c4)c3n2)c1,78.5%
16,Brc1c(-c2ccc3c(c2)OCO3)nc2ncccn12,6.02%
17,Oc1c(I)cc(I)c2cccnc12,-1.81%
18,CN1CCN(c2nccc3nc(-c4ccc(F)c(F)c4)[nH]c23)CC1,97.2% (active)
19,Cc1ccc2cc(C3NC(=O)c4ccccc4N3)c(Cl)nc2c1 (configuration not stated),71.8%
20,Cc1cc(NC(=O)c2ccc(S(=O)(=O)N(Cc3ccccc3)C(C)C)cc2)no1,35.4%

# Same assay, conditions: 20 µM; gametocyte preincubation time 24 h; readout time post-feed 8 days
row,SMILES,percentage of barcode signal found in uninfected mosquitoes
1,CC[P](CC)(CC)=[Au][S][C@H]1O[C@@H](COC(C)=O)[C@H](OC(C)=O)[C@@H](OC(C)=O)[C@@H]1OC(C)=O,99% (active)
2,CC(C(=O)N1CCCC1)N1CCN(S(=O)(=O)c2ccc(C(C)(C)C)cc2)CC1 (configuration not stated),0.922%
3,C[C@H]1COc2c(N3CCN(C)CC3)c(F)cc3c(=O)c(C(=O)O)cn1c23,-1.12%
4,O=C([C@@H](c1ccc(Cl)cc1)c1cccnc1)N1CCN(c2ccc(C(F)(F)F)cc2)CC1,-0.981%
5,COc1ccc(-c2nnc3ccc(-c4cccc(C(C)C)c4)cn23)cc1OC,47.3%
6,Cc1nn(C(=O)Nc2cccc(C(F)(F)F)c2)c(C)c1Sc1ncccn1,2.49%
7,COc1ccc2nc(C)cc(OCC(=O)Nc3ccccc3OC)c2c1,5.42%
8,Cc1nc(-c2ccccn2)nc(N(C)CCc2ccccc2)c1Cl,92% (active)
9,Clc1cccc(CO[C@H]2CCc3ccccc3[C@@H]2n2ccnn2)c1,-1.12%
10,N#CCN(CCCCN1CCN(c2ccc(F)cc2)CC1)C(=O)OCc1ccccc1,36.5%
11,COc1ccc(S(=O)(=O)Nc2ccc(CN3CCN(C(=O)c4cccc(C#N)c4)CC3)cc2)cc1,8.68%
12,CCN(CC)S(=O)(=O)c1ccc(C(=O)Nc2cc(C)nn2-c2nc(C)c(C)c(=O)[nH]2)cc1,66.7%
13,Nc1ncc(-c2cn[nH]c2)cc1-c1nc2cc(Cl)cnc2[nH]1,48.9%
14,CC(=O)N1CCN(c2ccc(Oc3ccc(Cl)cc3O)cc2)CC1,23.4%
15,O=C(NCCN1CCCC1)c1cc(NCCN2CCOCC2)nc2ccc(Cl)cc12,88% (active)
16,Nc1ccc2ncnc(Nc3ccc(OCc4cccc(F)c4)c(Cl)c3)c2c1,17.8%
17,CCS(=O)(=O)N(Cc1ccco1)Cc1cc2ccc(C)cc2nc1O,-1.14%
